PubChem BioAssay AID504832 (National Center for Advancing Translational Sciences (NCATS), 2011)
Hit rate of the full screen: of about 310,000 compounds, about 18,000 (5.8%) were called active. About 22% were inconclusive and are not listed. This is one part of a sample in which actives are shown more often than they occur. A number with no mark means an inactive call. The call rests on the fitted dose curve; in most records, active means well fitted inhibition curve with a large enough effect; inconclusive means small, poorly fitted or top-dose-only effect, or another doubt; inactive means no such curve, though single readings can be large or run the other way.

experiment: Primary qHTS for delayed death inhibitors of the malarial parasite plastid, 48 hour incubation; details: P. falciparum luciferase growth in erythrocytes; series mostly up to 28.7 µM; activity change, negative = inhibition: at the top concentration
Method in brief: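 Parasite viability was followed by luminescence of a genomically integrated firefly luciferase. Cultures held 0.1% parasitemia at 2% hematocrit (final), incubated under 5% CO2 at 37 C.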
On the % scale 0 is the no-effect control and ±100 the full control effect; potency means the concentration at half of the fitted maximal effect.

| Structure (SMILES) | activity change, negative = inhibition [%] | Potency |
| --- | --- | --- |
| O=C(CN1CCC(NC(=O)C2CC2)CC1)Nc1ccccc1[N+](=O)[O-] | -7.39 | – |
| COc1cc(NC(=O)NCC2CCN(Cc3ccc(C)cc3)CC2)cc(OC)c1OC | -4.11 | – |
| CN1C(C(=O)NCc2ccco2)CC2Cn3c(nc4ccccc43)C21 (configuration not stated) | -29.7 | – |
| O=[N+]([O-])c1ccc(N2CCN(c3ccc(F)cc3)CC2)cn1 | -14.1 | – |
| COc1ccc(CCNC(=O)CSc2nnc(-c3cccc(F)c3)o2)cc1OC | -10.6 | – |
| O=C(NCCCO)c1cc2c([nH]c3ccccc32)c(-c2ccc(F)cc2)n1 | – | 9.28 µM (active) |
| C=CCC1(C#N)C(=S)NC(C)=C(C(=O)OCC)C1c1ccccc1 (configuration not stated) | – | 1.47 µM (active) |
| Cc1nnc(SCC(=O)N2CCN(c3ccccc3)CC2)n1-c1ccccc1 | -0.135 | – |
| CCN(CC)C(=O)COc1coc(CN2CCN(Cc3ccccc3)CC2)cc1=O | 3.2 | – |
| COc1cccc(C(=O)N2CCCC(CCC(=O)NCc3ccc(F)c(F)c3)C2)c1 (configuration not stated) | -0.317 | – |
| Cc1ccc(S(=O)(=O)N(C)c2ccc(OCC(=O)OCC(=O)N(CC#N)c3ccccc3)cc2)cc1 | -18.1 | – |
| COc1cccc2[nH]c(C(=O)NCCc3ccccc3)cc12 | 108 | – |
| O=C(NCCc1c[nH]c2ccccc12)C(=O)NCC1CCCO1 (configuration not stated) | 13.2 | – |
| Cc1ccc(OCCNC(=O)CNC(=O)c2ccc(C)c(C)c2)cc1 | 6 | – |
| Cc1cccc(C(=O)NCCCN(C)CCCNC(=O)c2cccc(C)c2)c1 | -4.59 | – |
| O=C1CC(c2cccc(Br)c2)C2=C(CCCC2=O)N1 (configuration not stated) | 5.31 | – |
| Cc1ccc2nc(SCC(=O)Nc3cccc4ccccc34)nc(=O)n2c1 | -6.05 | – |
| CCCOc1ccc(C(=O)CCC(=O)OC(C)C(=O)Nc2ccc(NC(C)=O)cc2)cc1 (configuration not stated) | 20.9 | – |
| CC(=O)c1ccc(S(=O)(=O)N2CCC3(CC2)OCCO3)cc1 | -5.09 | – |
| COc1ccccc1-n1c(SCC(=O)Nc2cccc(C(=O)O)c2)nnc1-c1ccccc1O | -3.16 | – |
| CC1CCCCC1NC(=O)NC(=O)COC(=O)C1=NN(c2ccccc2)C(=O)CC1 (configuration not stated) | 3.43 | – |
| CCCCCn1c(=O)[nH]c2cc(C(=O)NCCCN3CCCCC3C)ccc2c1=O (configuration not stated) | – | 9.28 µM (active) |
| COc1ccc(S(=O)(=O)N2CCN(CC(=O)NCC3(N4CCOCC4)CCCCC3)CC2)cc1 | – | 9.28 µM (active) |
| N#CCc1ccc(NC(=O)c2ccccc2C(=O)Nc2ccc(CC#N)cc2)cc1 | 20.5 | – |
| CC(Oc1ccccc1)C(=O)Nc1c2c(nn1-c1ccccc1)CS(=O)C2 (configuration not stated) | 5.06 | – |
| CCOC(=O)C1=C(c2ccc(OC)cc2)C(=O)c2ccccc2C1=O | – | 2.94 µM (active) |

| Structure (SMILES) | activity change, negative = inhibition [%] | Potency |
| --- | --- | --- |
| CN(C)CCCn1c(SCc2ccc(Cl)cc2)nnc1-c1ccncc1 | -6.49 | – |
| Cc1ccccc1NCC(=O)N/N=C\c1ccc([N+](=O)[O-])s1 | – | 9.28 µM (active) |
| CCC(=O)Nc1ccc2c(c1)nc(CCN1CCN(C)CC1)n2C | 8.09 | – |
| Cc1ccc(C)c(OCC(=O)NNC(=O)C2CCC2)c1 | 11 | – |
| Cc1cc(NC(=O)CSc2nc3cc(Cl)ccc3c(=O)n2Cc2ccco2)no1 | 13 | – |
| CCC1C(=O)NCCN1C(=O)c1ccc2nc(Cc3ccc(OC)cc3)oc2c1 (configuration not stated) | -17.4 | – |
| CC1(C)Cc2cccc(OCC(=O)NCc3ccccc3)c2O1 | 4.57 | – |
| N=c1c2c(-c3ccccc3)c(-c3ccccc3)n(Cc3ccccc3)c2ncn1CCCO | – | 2.33 µM (active) |
| CCC(C)C(NC(=O)C1CCC(=O)N1C(=O)OCc1ccccc1)C(=O)NC(C(=O)N1CCCC1C(N)=O)C(C)CC (configuration not stated) | -37.5 | – |
| COCCNC(=O)c1ccc(N2CCC3(CC2)OCCO3)c([N+](=O)[O-])c1 | 14.9 | – |
| COc1ccc(NC(=S)NC2CCS(=O)(=O)C2)cc1 (configuration not stated) | 6.45 | – |
| CCCCCC(=O)NC(=S)NNC(=O)c1ccc([N+](=O)[O-])cc1 | 11.8 | – |
| Cc1ccc(Cc2cnc(NC(=O)/C(C#N)=C/c3ccc(-c4cccc([N+](=O)[O-])c4)o3)s2)cc1 | 31.9 | – |
| CC(=O)Nc1c2c(nn1-c1cccc(C)c1)CSC2 | 0 | – |
| COc1cccc(/C=C2/SC(=S)N(CC(=O)NC3C=CS(=O)(=O)C3)C2=O)c1 (configuration not stated) | 19.3 | – |
| COc1ccccc1CNS(=O)(=O)c1cc2c3c(c1)CCC(=O)N3CCC2 | -5.97 | – |
| Cc1ccccc1Nc1c([N+](=O)[O-])ccc2nonc12 | -12.3 | – |
| COc1ccc(CCNC(=O)C(=O)NCc2ccccc2C)cc1OC | -8.37 | – |
| O=S(=O)(O)c1nc2ccccc2n1Cc1ccc(Cl)cc1Cl | 11.4 | – |
| COc1nc(N=C(N)N)nc2c(C)cccc12 | – | 1.65 µM (active) |
| O=C(CSc1nnc2scc(-c3ccc(F)cc3)n12)NCc1ccco1 | -10.2 | – |
| Cc1cccnc1NC(=O)Cn1c(=O)oc2ccccc21 | -5.88 | – |
| CCC(C)n1c(-c2cc(OC)c(OC)c(OC)c2)nc2nc3ccccc3nc21 (configuration not stated) | – | 13.1 µM (active) |
| Cn1c(Cc2cccs2)nnc1SCC(=O)Nc1ccccc1 | 62 | – |
| CC(C)(C)c1csc(NC2=NS(=O)(=O)c3ccccc32)n1 | 129 | – |
| COC(=O)c1ccc(NC(=O)CSc2nnc(C3CC3)n2C)cc1 | -5.32 | – |

| Structure (SMILES) | activity change, negative = inhibition [%] | Potency |
| --- | --- | --- |
| COc1c(C)cccc1C(=O)Nc1cc(Cl)ccc1N1CCOCC1 | -1.23 | – |
| CCOC(=O)C1=C(C)NC(=O)NC1c1ccccc1 (configuration not stated) | 21.4 | – |
| COc1cc(C(=O)NNC(=O)CN2C(=O)NC3(CCCC3)C2=O)cc(OC)c1OC | -15 | – |
| CCc1sc(C(=O)N2CCN(CC(=O)Nc3cccc(F)c3)CC2)cc1C | 4.46 | – |
| CC(C)Cn1cnc2c1c(=O)n(CC(O)c1ccccc1)c(=O)n2CC(C)C (configuration not stated) | – | 4.65 µM (active) |
| Cn1ncc2c(N3CCCCC3)nc(NCCCO)nc21 | 1.55 | – |
| O=c1ccc(S(=O)(=O)N2CCCC2)cn1Cc1nc(-c2ccccc2)no1 | -21.1 | – |
| c1cnc(N2CCN(c3ccc4ccccc4n3)CC2)nc1 | 161 | – |
| COc1cccc(CNC(=O)C2CCCN(S(=O)(=O)N3CC(C)CC(C)C3)C2)c1 (configuration not stated) | -1.35 | – |
| COC(=O)c1ccc(CN2CCN(CCCc3ccccc3)C(CCO)C2)cc1 (configuration not stated) | -11 | – |
| CN(c1cccc(NC(=O)Nc2ccc(Cl)cc2)c1)S(C)(=O)=O | 45.8 | – |
| O=C(O)c1ccc(N/N=C/c2cn(-c3ccccc3)nc2-c2cccs2)cc1 | – | 0.828 µM (active) |
| COc1cc(C(=O)OCC(=O)NC(C)CCc2ccccc2)cc(OC)c1OC (configuration not stated) | -10.2 | – |
| CCOC(=O)c1sc(NC(=O)CSc2nnc(-c3ccco3)o2)c(C(=O)OCC)c1C | -5.48 | – |
| O=C(Cc1ccc(Cl)c(Cl)c1)Nc1ccc(SC(F)F)cc1 | -93.2 | – |
| Cc1ccc(S(=O)(=O)N2CCC3(CC2)OCCO3)c(C)c1 | -0.438 | – |
| O=C(Nc1ccc(S(=O)(=O)N2CCCCC2)cc1)c1cnccn1 | 5.07 | – |
| N#Cc1c(NC(=O)CCCN2C(=O)c3ccccc3C2=O)oc(-c2ccccc2)c1-c1ccccc1 | 11.4 | – |
| CC(C)C[C@H](NC(=O)N1CC(=O)Nc2ccccc21)C(=O)N[C@H](Cc1ccccc1)C(=O)O | -23.2 | – |
| CCN(CC)c1ccc(/C=N/NC(=O)CNC(=O)c2cccnc2)cc1 | 30.6 | – |
| Cc1cccc(NC(=O)c2cc(S(=O)(=O)N3CCC4(CC3)OCCO4)ccc2F)c1 | 3.22 | – |
| O=S(=O)(Nc1ccccc1)c1ccc(NS(=O)(=O)c2cccs2)cc1 | 4.5 | – |
| CCOC(=O)c1c(NC(=O)CSc2nccc(=O)[nH]2)sc(C)c1C | 5.21 | – |
| Cc1ccc(C)c(NC(=O)C2CCCN2C(=O)OC(C)(C)C)c1 (configuration not stated) | 22.4 | – |
| C=CCNC(=O)c1csc(-c2ccccc2)n1 | 90.6 | – |
| CCc1ccc(-c2nn(-c3ccccc3C)cc2C(=O)N2CCN(C3CCS(=O)(=O)C3)CC2)cc1 (configuration not stated) | -28 | – |

| Structure (SMILES) | activity change, negative = inhibition [%] | Potency |
| --- | --- | --- |
| CC(=O)N1CCc2c(sc(NC(=O)CCS(=O)(=O)c3ccccc3)c2C#N)C1 | 2.73 | – |
| COc1cccc(CN(C)CC(O)COC(c2ccccc2)c2ccccc2C)c1 (configuration not stated) | – | 8.28 µM (active) |
| COc1ccc2nc(NC3=NCN(CC4CCCO4)CN3)nc(C)c2c1 (configuration not stated) | – | 11.7 µM (active) |
| Cc1ccnc(N2CCN(C(=O)CSc3nc4ccccc4nc3N3CCCCC3)CC2)c1 | – | 13.1 µM (active) |
| CC1CCN(C(=O)c2cccc(S(=O)(=O)N3CCCc4ccccc43)c2)CC1 | -65.1 | – |
| COc1ccc(CCNC(=S)N2CCN(S(=O)(=O)c3ccc(Cl)cc3)CC2)cc1 | -0.768 | – |
| CC(C)c1nnc(NC(=O)COC(=O)/C=C/c2ccc([N+](=O)[O-])cc2)s1 | 18.6 | – |
| Cc1csc(NC(=O)C2CCN(S(=O)(=O)c3ccccc3)CC2)n1 | -7.04 | – |
| O=C(c1cccnc1NCc1ccccc1)N1CCOCC1 | 6.15 | – |
| Cc1nnc(NC(=O)c2ccc3nccnc3c2)s1 | 43 | – |
| C[C@@H]1CC[C@@]2(OC1)O[C@H]1C[C@H]3[C@@H]4CC=C5C[C@@H](O)[C@H](O)C[C@]5(C)C4CC[C@]3(C)[C@H]1[C@@H]2C (some centres not stated) | 29.2 | – |
| O=C(Cn1c(=O)n(Cc2ccco2)c(=O)c2ccccc21)NCC1CCCO1 (configuration not stated) | 0.136 | – |
| O=C(c1ccccc1F)N(Cc1ccccc1)Cc1ccccc1 | -15 | – |
| CC(CN1CCOCC1)OC(=O)c1ccc(Cl)cc1Cl (configuration not stated) | 2.65 | – |
| CN1CCN(C(c2cc3cc4c(cc3[nH]c2=O)OCCO4)c2nnnn2C2CCCC2)CC1 (configuration not stated) | 6.19 | – |
| Cc1cc(NC(=O)Nc2c[nH]c(=O)[nH]c2=O)ccc1Br | 44.9 | – |
| Cc1nnc(SCc2ccc(C(=O)c3ccc(Cl)cc3)o2)n1-c1ccccc1 | – | 14.7 µM (active) |
| O=C(CN1C(=O)S/C(=C\c2ccccc2F)C1=O)NCCCn1ccnc1 | -4.46 | – |
| COc1ccc(-c2csc(Nc3ccc(O)cc3)n2)cc1 | -28.2 | – |
| CCCNC(=O)Nc1ccccc1C(=O)Nc1ccc(OC)cc1 | 31.3 | – |
| CCCCCCCCn1c2c(c(=N)c3c1CCC3)CCCC2 | – | 0.262 µM (active) |
| C=CC(COCc1ccccc1)N(Cc1ccccc1)S(=O)(=O)c1ccccc1Br (configuration not stated) | – | 9.28 µM (active) |
| CCN(CC)S(=O)(=O)c1ccc(N2CCOCC2)c(NC(=O)C(C)Oc2ccc(F)cc2)c1 (configuration not stated) | – | 4.65 µM (active) |
| Cc1cccc(NC(=S)NC(=O)c2ccc(Br)o2)c1 | 29.3 | – |
